# A selection: hits, their analogues and other compounds. The true share with any hit is near 8%.
# MCF10A rereplic: inducers of DNA re-replication in MCF 10A breast cells; Potency, µM (titrated, usually from 46.1 µM), inactives show top-dose activity, positive = re-replication, usual class: activators; AID 624296; MCF 10A DNA re-replication, Hoechst nuclear intensity, 48 h; 350,000 tested, 2.9% active; further: % of control where 0% means no effect; nearly all actives have a fitted effect of over 50% in size
# KB-V1 cytotox: KB-V1 MDR subline cytotoxicity. KB-V1 MDR cells viability, CellTiter-Glo, 72 h. Potency, µM (doses to about 46.1 µM), usual class: cytotoxic. 400,000 tested, 3.4% active. AID 1347076; further: on the % scale 0 is the no-effect control and ±100 the full control effect; nearly all actives have a fitted effect of over 60% in size
#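 Cytotoxicity toward P-gp-expressing KB-V1 cells was determined as loss of CellTiter-Glo luminescence after 72 h at 37 degrees C. Compounds were tested in quantitative HTS format across a concentration range, with curves fitted to normalized data.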
# HT1080 IDH1KD tx: toxicity to HT-1080 IDH1 knockdown cells (counter line); HT-1080 IDH1 knockdown viability, ATP luminescence, 48 h; Potency, µM (series often up to 46.1 µM), inactives show at the highest dose activity, negative = toxicity, actives largely listed as cytotoxic; 360,000 tested, 2% active; AID 686971;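 further: 0% = DMSO wells and -100% = cell-free medium wells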
#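 Using the IDH1-knockdown HT-1080 line run in the same batch and compound series as the NT line, viability after 48 h at 37 °C was determined by CellTiter-Glo luminescence and expressed as % activity.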
# KB-3-1 tox: KB-3-1 parental cell cytotoxicity; KB-3-1 viability, CellTiter-Glo ATP luminescence, 72 h; Potency, µM (doses to about 46.1 µM), actives largely listed as cytotoxic; 400,000 tested, 1.4% active; AID 1347075; further: on the % scale 0 is the no-effect control and ±100 the full control effect; nearly all actives have a fitted effect of over 60% in size
#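 Cytotoxicity measured as CellTiter-Glo luminescence after 72 h at 37 C. Compound titrations were pinned onto drug-naive KB-3-1 parental adenocarcinoma cells grown in DMEM with 10% FBS, and normalized data fitted to concentration-response curves.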
# SW480 rerep: induces DNA re-replication in SW480 colon adenocarcinoma cells | SW480 DNA re-replication, Hoechst DNA content imaging, 48 h | Potency, µM (series often up to 46.1 µM), inactives show at the top dose re-replication activation, actives largely listed as activators | 340,000 tested, 1.8% active; further: % of control where 0% means no effect; nearly all actives have a fitted effect of over 55% in size
#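 Image-based read-out: total Hoechst fluorescence of nuclei (405 nm excitation, 500-530 nm emission), with hits raising the fraction of high-intensity nuclei. SW480 colon cells incubated 48 hr with compounds at 37 C.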
# HT1080NT lethal: kills 2HG-producing HT-1080-NT fibrosarcoma cells; HT-1080-NT fibrosarcoma viability, CellTiter-Glo ATP luminescence, 48 h; Potency, µM (highest dose often 46.1 µM), without a hit: at the highest dose activity, negative = less viability, hits mostly cytotoxic; 360,000 tested, 1.6% active; AID 686970;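 further: NT is the 2HG producing partner of a matched IDH1 knockdown line; 0% = DMSO-treated cells and -100% = media-only wells without cells; nearly all actives have a fitted effect of over 55% in size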
#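 Viability by CellTiter-Glo luminescence after 48 h compound exposure at 37C of HT-1080-NT cells (750/well, RPMI, 5% FBS). % activity scaled between DMSO wells and medium-only wells, then curve-fitted and categorized by curve class.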
# Active calls of the source: *; i = inactive; ? = inconclusive; nt = no result shown; ! = not active in a repeat; [ ] = another dose, or the depositor's remark. The call rests on the fitted dose curve; in most records, active means well fitted curve in the direction sought with a large enough effect; inconclusive means small, poorly fitted or top-dose-only effect, or another doubt; inactive means no such curve, though single readings can be large; an effect the other way counts as inactive or inconclusive. Potency means the concentration at half of the fitted maximal effect.
SMILES,MCF10A rereplic,KB-V1 cytotox,HT1080 IDH1KD tx,KB-3-1 tox,SW480 rerep,HT1080NT lethal
O=C(Nc1nc2ccccc2[nH]1)c1ccc(Cl)c(S(=O)(=O)N2CCCC2)c1,?,14.6µM*,-26.1%,?,?,-19.3%
Cc1ccccc1NC(=O)c1oc(=O)c2ccccc2c1-c1ccccc1,8.2%,i,-8.1%,i,-0.9%,-14.4%
COc1cc2c(cc1OC)CN(CCC(C)c1ccc(Cl)cc1)CC2 (stereo not drawn),?,i,14.6µM*,i,-4.2%,-38.4%
CN(Cc1ccc2c(c1)OCCO2)C(=O)CN1C(=O)NC2(CCCCC2)C1=O,-20.0%,i,10.4%,i,-11.8%,17.6%
Cc1ccccc1NC(C)C(=O)N/N=C/c1ccccc1OCc1cccc(Br)c1 (stereo not drawn),?,?,-25.3%,?,?,-14.9%
CN(CC(=O)Nc1ccc(OC(F)(F)F)cc1)C(=O)c1ccccc1SCC(=O)N1CCCC1,-7.9%,7.31µM*,-1.4%,16.4µM*,-0.9%,1.9%
O=C(Nc1cccc(N2C(=O)C3C4C=CC(C4)C3C2=O)c1)c1cccs1 (stereo not drawn),0.82µM*,i,-1.2%,i,-3.9%,-0.8%
CCCc1c(C)nn(C(=O)/C(C#N)=N/Nc2ccccc2[N+](=O)[O-])c1C,0.4%,?,-7.9%,i,1.0%,3.2%
CCOC(=O)N1CCC(n2c(SCC(=O)NCCC3=CCCCC3)nc3ccccc3c2=O)CC1,25.9µM*,8.2µM*,?,?,?,?
CC(C)CCNC(=O)C12CN(Cc3ccccc3)CC1C(c1ccc([N+](=O)[O-])cc1)=NO2 (stereo not drawn),-6.6%,i,-13.3%,?,-2.5%,-7.0%
CCOC(=O)CSc1nc(-c2ccc3c(c2)OCO3)ccc1C#N,16.4µM*,?,-0.3%,i,2.3%,?
Cc1noc(C)c1COc1ccccc1C(=O)NCc1ccccc1Cl,4.6%,i,2.6%,i,-24.1%,8.6%
CCC(O)(c1ccccc1)C(CN1CCOCC1)c1ccccc1 (stereo not drawn),-0.2%,i,-6.9%,i,-0.7%,-0.1%
Cc1ccc(C(=O)Nc2ccc(Nc3ccccc3)cc2)cc1C,13.5%,i,?,i,?,-29.7%
COc1ccc(/C=C/c2ccc3c(Br)ccc(O)c3n2)cc1,23.1µM*,?,-13.0%,?,?,-0.5%
Cc1ccnc(NC(=O)CSc2ccc3c(c2)OCCO3)c1,3.0%,18.4µM*,0.4%,i,-4.8%,6.9%
Cc1cccc(NC(=O)CN2C(=O)N/C(=C\c3ccc(-c4cccc(C(=O)O)c4)o3)C2=O)c1,16.4µM*,i,1.1%,i,18.4µM*,1.2%
O=C(NCCc1nnc2ccc(SCC(=O)N3CCCC3)nn12)c1ccc(F)cc1,0.8%,i,1.0%,i,-5.3%,12.1%
CC(C)[C@@H]1CC2=C(C(=O)OC(C)(C)O2)[C@H](CCc2ccccc2)O1,nt,i,16.4µM*,i,nt,-15.3%
COc1ccc(N(CC(=O)NC2CCCCCC2)S(=O)(=O)c2c(C)nn(C)c2C)cc1,6.1%,8.2µM*,-3.1%,?,9.2%,3.3%
CCCCCCCCCCCCCCCCCCOC[C@H](COP(=O)([O-])OCC[N+](C)(C)C)OC,?,nt,nt,nt,21.1µM*,nt
CCNC(=S)N/N=C/c1cccc(C)c1,-0.8%,i,16.2%,i,1.1%,13.8%
CC(C)c1ccc(OCC(O)CNC(C)c2ccccc2)cc1 (stereo not drawn),-18.6%,i,18.4µM*,?,20.5%,23.1µM*
CS(=O)(=O)N1N=C(c2ccccc2)CC1c1ccc2c(c1)OCO2 (stereo not drawn),-4.7%,i,-1.4%,i,1.5%,1.6%
COC(=O)[C@@]12C[C@@H](CC(=O)NCc3cccc4ccccc34)C(=O)N(Cc3ccco3)C1=CCC(C)(C)C2,nt,20.6µM*,?,i,nt,?
SMILES,MCF10A rereplic,KB-V1 cytotox,HT1080 IDH1KD tx,KB-3-1 tox,SW480 rerep,HT1080NT lethal
CCOc1ccc(NC(=O)c2sc3nc(N4CCOCC4)c4c(c3c2N)CCCC4)cc1,23.1µM*,i,13.1%,i,2.91µM*,6.7%
COc1ccc(/C(=N/Nc2ncnc3ccccc23)C(=O)O)cc1,15.0%,i,23.1µM*,i,?,23.1µM*
CNC(=S)N(CCc1c(C)[nH]c2ccc(C)cc12)Cc1cccs1,3.66µM*,?,-14.8%,i,29.6%,-18.6%
N#CCN1C(=O)C(=O)N(Cc2cccc(C(F)(F)F)c2)C1=O,3.0%,i,-5.2%,i,-3.1%,-14.1%
CCCOc1ccc(C(=O)ON=C2CCN(C)CC2)cc1,-9.8%,i,14.4%,i,3.8%,2.5%
CCn1c2ccccc2c2cc(/C=N/n3c(-c4cc(C)[nH]n4)n[nH]c3=S)ccc21,8.2µM*,i,?,i,-32.3%,-23.9%
CCN(CC(=O)Nc1ccc(NC(C)=O)cc1)C(=O)C1CC(=O)N(CCc2ccc(OC)c(OC)c2)C1 (stereo not drawn),-0.8%,i,7.9%,i,-7.3%,12.4%
CCN(CC)S(=O)(=O)c1ccc(-c2nnc(SC)o2)cc1,2.6%,14.6µM*,4.6%,i,1.0%,14.9%
CC(=O)N1c2c(cc(Br)cc2S(=O)(=O)Nc2ccccc2C)CC1C (stereo not drawn),nt,i,nt,i,nt,nt
COc1ccc(S(=O)(=O)N(C)C[C@H]2Oc3ccc(NS(=O)(=O)c4ccccc4)cc3C(=O)N([C@H](C)CO)C[C@@H]2C)cc1,0.6%,i,0.6%,i,-26.7%,-2.3%
Cc1cccc(C(=O)NC(=S)NNC(=O)c2ccc(Cl)cc2)c1,?,?,8.2µM*,?,18.3%,?
O=C(CSc1ncn[nH]1)NC12CC3CC(CC(C3)C1)C2,2.5%,i,-1.0%,i,-4.7%[9.22 µM],-2.2%
CCCOc1c(Br)cc(C2C3=C(CCCC3=O)N(CC)C3=C2C(=O)CCC3)cc1OC,?,i,?,i,16.4µM*,-21.0%

# Screening data: PubChem BioAssay, National Center for Advancing Translational Sciences (NCATS)
